Test results reported in PubChem BioAssay (NCATS).
Values joined by “and” are separate entries in the source; they are usually repeats but may differ in a detail not shown here. Equal entries are not always repeated. Records with an inconclusive call do not appear. Values without a mark were called inactive. Active and inactive are the calls of the source. Calls come from the whole dose curve; as a rule, active = well fitted curve in the direction sought with a large enough effect; inconclusive = small, poorly fitted or top-dose-only effect, or another doubt; inactive = no such curve, though single readings can be large or run the other way. Where a SMILES comes first, the peptide text is derived from it. [ ]: non-standard residue; d: D form. pGlu = O=C1CC[C@@H](C(=O)O)N1; Thz = O=C(O)[C@@H]1CSCN1

assay: qHTS Assay for Identifying Gametocytocidal Compounds (AID 743244);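 for max response: actives lower the fluorescent signal which means gametocytes are killed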; conditions: P. falciparum 3D7 stage III-V gametocytes, alamarBlue, 72 h; max response: active compounds read low
Method in brief: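 Fluorescence at Ex 525/Em 598 nm, recorded 24 h after alamarBlue addition, reports residual metabolic activity of 3D7 gametocytes (stages III–V) following 72 h compound exposure at 37 °C, 5% CO2.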
% is set by controls: 0 for no effect and ±100 for the full control effect; potency is the fitted concentration of half-maximal effect.

Row | SMILES | max response | Potency
1 | Clc1ccccc1-c1nc(-c2ccncc2)no1 | 20.9% | –
2 | C#CC1(O)CC[C@H]2[C@@H]3CCC4=CCCC[C@@H]4[C@H]3CC[C@@]21C (stereo partly drawn) | 18.8% | –
3 | C=CCN1C(=O)C(CC(C)C)NC1=S (stereo not drawn) | 24.3% and -10.7% | –
4 | COC(=O)C1=C(C)NC(C)=C(C(=O)OCC(C)=O)C1c1ccccc1[N+](=O)[O-] (stereo not drawn) | 14.8% | –
5 | C=CCc1cccc(/C=N/NC(=O)CN2CCN(Cc3ccccc3)CC2)c1O | – | 29.6 µM (active)
6 | CO[C@@]1(NC(=O)Cc2cccs2)C(=O)N2C(C(=O)O)=C(COC(N)=O)CS[C@@H]21 | -0.875% and -15% | –
7 | CCOC(=O)c1ccccc1O | -3.35% and 9.79% | –
8 | C[C@H](O)[C@H](O)[C@H]1CNc2nc(N)[nH]c(=O)c2N1 | -5.73% | –
9 | CC(C(=O)O)c1ccc(C(=O)c2ccccc2)s1 (stereo not drawn) | -0.0039% | –
10 | COc1ccc(-c2cc(=S)ss2)cc1 | 9.16% | –
11 | C=C(Nc1ccc(OCC)cc1)Nc1ccc(OCC)cc1 | 14.6% and 14.3% | –
12 | COc1cc(/C=C/C(=O)N2CCN(CC(=O)N3CCCC3)CC2)cc(OC)c1OC | -1.2% | –
13 | CC(C(=O)O)c1ccc(C(=O)c2cccs2)cc1 (stereo not drawn) | 13.3% | –
14 | CCCC(=O)OC[C@@H](OC(=O)CCC)[C@@H](OC(=O)CCC)[C@H](Cn1c2nc(=O)[nH]c(=O)c-2nc2cc(C)c(C)cc21)OC(=O)CCC | 3.76% | –
15 | COc1cc2c3cc1Oc1cc(ccc1O)C[C@@H]1c4c(cc(OC)c(O)c4Oc4ccc(cc4)C[C@@H]3N(C)CC2)CC[N+]1(C)C | 1.34% | –
16 | O=C(O)Cc1cccc(-c2cc(CCCCCCc3ccc(O[C@H]4O[C@H](CO)[C@@H](O)[C@H](O)[C@@H]4O)c(-c4cccc(CC(=O)O)c4)c3)ccc2O[C@H]2O[C@H](CO)[C@@H](O)[C@H](O)[C@@H]2O)c1 | 36.1% | –
17 | CCCCCCCCCCCC(=O)[O][Sn]([CH2]CCC)([CH2]CCC)[O]C(=O)CCCCCCCCCCC | -1.72% | –
18 | CC1(C)S[C@@H]2[C@H](NC(=O)[C@H](NC(=O)N3CCN(S(C)(=O)=O)C3=O)c3ccccc3)C(=O)N2[C@H]1C(=O)O | 9.5% | –
19 | Nc1ccc(C(=O)O)c(O)c1 | 1.29% | –

Row | SMILES | max response | Potency
20 | Cc1c(C(=O)O)c(O)cc2c1C(=O)c1c(O)c([C@@H]3O[C@H](CO)[C@@H](O)[C@H](O)[C@H]3O)c(O)c(O)c1C2=O | -1.02% | –
21 | CC1(C)[C@@H](O[C@H]2O[C@H](C(=O)O)[C@@H](O)[C@H](O)[C@H]2O[C@@H]2O[C@H](C(=O)O)[C@@H](O)[C@H](O)[C@H]2O)CC[C@]2(C)[C@H]3C(=O)C=C4[C@@H]5C[C@@](C)(C(=O)O)CC[C@]5(C)CC[C@@]4(C)[C@]3(C)CC[C@@H]12 | 1.42% and -3.92% | –
22 | CN1CCN(c2cc3c(nn2)Oc2ccccc2N3C)CC1 | -7.02% | –
23 | COC(=O)C1=C(C)NC(C)=C(C(=O)OCC(C)C)C1c1ccccc1[N+](=O)[O-] (stereo not drawn) | 0.875% | –
24 | CN1[C@@H]2CC[C@H]1CC(OC(c1ccccc1)c1ccccc1)C2 (stereo partly drawn) | -0.265% and -8.62% | –
25 | CCOc1ccc2nc(S(N)(=O)=O)sc2c1 | 10.4% | –
26 | C[S+](CC[C@H](N)C(=O)O)C[C@H]1O[C@@H](n2cnc3c(N)ncnc32)[C@H](O)[C@@H]1O (stereo partly drawn) | 6.19% and -10.1% | –
27 | CC(=O)c1ccc(OCC(=O)N2CCCCC2)cc1 | 6.76% | –
28 | COC(=O)[C@H]1[C@H]2C[C@@H]3c4[nH]c5cc(OC)ccc5c4CCN3C[C@H]2C[C@@H](OC(=O)/C=C/c2cc(OC)c(OC)c(OC)c2)[C@@H]1OC | -0.068% | –
29 | Cc1[nH]cnc1CN1CCc2c(c3ccccc3n2C)C1=O | -6.58% | –
30 | Nc1c(CC(=O)O)cccc1C(=O)c1ccc(Br)cc1 | 4.37% | –
31 | Cc1c(Nc2ncccc2C(=O)O)cccc1C(F)(F)F | 18.5% | –
32 | [O-][n+]1ccccc1SSc1cccc[n+]1[O-] | – | 0.148 µM (active)
33 | c1ccc2sc(SN3CCOCC3)nc2c1 | -2.78% | –
34 | CC1(C)C[C@@H]1C(=O)N/C(=C\CCCCSC[C@H](N)C(=O)O)C(=O)O | 3.26% and 5.48% | –
35 | Cc1ccc(C(=O)c2ccc(CC(=O)O)n2C)cc1 | 39.2% | –
36 | N=C(N)N | -3.24% | –
37 | O=C(O)Cc1ccc(-c2ccccc2)cc1 | -0.327% | –
38 | O=C1CC[C@@H](C(=O)N2CSC[C@H]2C(=O)O)N1 ([pGlu]-[Thz]-OH) | 5.51% | –
